NOD2-RIPK2 inh: inhibitors of human NOD2-RIPK2 interaction | O43353 | CHO BLA complementation NOD2-RIPK2, CCF4 ratio | inhibition, % at 4.98 µM | actives 0.38% (n = 360,000) | AID 624267; in the data active = inhibition above about 21%;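 also: 0% = vehicle only and 100% = reference blocker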
HSF1 activator: increases HSF-1 driven luciferase reporter signal; NIH3T3-HGL HSF-1 luciferase reporter, MG132, 8 h; 100% = twice DMSO control signal; AID 504408; actives 1.7% (n = 300,000); activation, % at 9 µM;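 active = mean replicate activation of at least 50% with a set share of replicates each reaching 50%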;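 also: 0% = median of the neutral control wells and 100% = twice that signal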
TLR9-MyD88 inh: inhibitors of human TLR9-MyD88 binding | actives 0.21% (n = 340,000) | Q9NR96+Q99836 | CHO BLA complementation TLR9-MyD88, CCF4 FRET ratio | inhibition, % at 4.98 µM;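 active = inhibition above the mean over all tested compounds plus 3 SD, cut at about 21% in these data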;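 also: 0% = DMSO only wells and 100% = clavulanate BLA inhibitor control wells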
Target sequence (Q99836 whole entry, looked up): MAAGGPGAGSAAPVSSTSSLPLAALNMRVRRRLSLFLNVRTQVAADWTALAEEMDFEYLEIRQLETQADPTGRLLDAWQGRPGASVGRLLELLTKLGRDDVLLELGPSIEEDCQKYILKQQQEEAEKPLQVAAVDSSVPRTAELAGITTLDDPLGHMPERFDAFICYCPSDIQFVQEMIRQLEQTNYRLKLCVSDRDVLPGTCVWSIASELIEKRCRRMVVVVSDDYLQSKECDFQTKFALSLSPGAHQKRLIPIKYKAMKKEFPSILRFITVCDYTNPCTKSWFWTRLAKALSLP
Target sequence (Q9NR96 whole entry, looked up): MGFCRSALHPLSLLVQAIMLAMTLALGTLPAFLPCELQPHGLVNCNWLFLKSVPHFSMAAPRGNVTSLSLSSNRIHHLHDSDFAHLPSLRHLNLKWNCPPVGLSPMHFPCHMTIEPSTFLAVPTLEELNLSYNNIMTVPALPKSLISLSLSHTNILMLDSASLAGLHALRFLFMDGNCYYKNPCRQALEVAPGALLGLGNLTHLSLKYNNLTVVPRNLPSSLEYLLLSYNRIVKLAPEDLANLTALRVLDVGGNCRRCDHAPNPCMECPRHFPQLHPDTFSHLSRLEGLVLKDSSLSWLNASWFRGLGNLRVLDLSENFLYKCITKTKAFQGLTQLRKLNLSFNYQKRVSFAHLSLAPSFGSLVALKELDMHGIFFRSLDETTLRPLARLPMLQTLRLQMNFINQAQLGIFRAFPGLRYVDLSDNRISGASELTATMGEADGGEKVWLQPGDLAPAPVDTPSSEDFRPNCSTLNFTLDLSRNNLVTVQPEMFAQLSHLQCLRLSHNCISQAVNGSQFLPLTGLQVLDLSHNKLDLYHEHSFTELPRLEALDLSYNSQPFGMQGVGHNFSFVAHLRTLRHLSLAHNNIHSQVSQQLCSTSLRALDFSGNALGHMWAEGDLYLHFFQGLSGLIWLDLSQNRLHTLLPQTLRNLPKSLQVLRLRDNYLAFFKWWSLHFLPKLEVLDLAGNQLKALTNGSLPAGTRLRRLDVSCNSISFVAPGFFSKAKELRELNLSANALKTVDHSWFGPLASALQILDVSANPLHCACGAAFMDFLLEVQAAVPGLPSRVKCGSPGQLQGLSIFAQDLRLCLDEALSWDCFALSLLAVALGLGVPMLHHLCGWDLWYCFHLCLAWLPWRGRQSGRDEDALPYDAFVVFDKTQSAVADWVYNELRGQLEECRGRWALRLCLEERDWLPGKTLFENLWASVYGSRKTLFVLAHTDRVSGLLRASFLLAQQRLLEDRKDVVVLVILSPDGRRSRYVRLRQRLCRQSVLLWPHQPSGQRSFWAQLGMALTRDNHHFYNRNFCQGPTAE
HSF1 inh: HSF1 inhibition; NIH3T3-HGL HSE-luciferase, MG132-induced, luminescence 8 h; hits give low values; activity change, negative = inhibition, % at 7.5 µM (by protocol); actives 0.77% (n = 300,000); AID 2098;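 active = more than half of replicate wells show activity change below -50%, luminescence cut by over half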;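 also: luciferase reports HSF-1 transcriptional activity via heat shock element; 0% = median of DMSO wells and -100% = zero luminescence signal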
TLR4 MyD88 comp: inhibitors of human TLR4-MyD88 binding; HeLa CL3-4 TLR4/MyD88 BLA complementation, FRET ratio; AID 861; actives 0.18% (n = 200,000); O00206+Q99836; inhibition, % at 8.4 µM; in the data active = inhibition above about 25%;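 also: 0% = vehicle and 100% = reference inhibitor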
Starred values were filed as active, the others as inactive; · = no result shown. Shown are actives, neighbours in structure and some others; about 2.4% of the full set was active somewhere.

SMILES	NOD2-RIPK2 inh	HSF1 activator	TLR9-MyD88 inh	HSF1 inh	TLR4 MyD88 comp
CCCN1C(=O)S/C(=C\c2ccc(N3CCOCC3)cc2C)C1=O	·	·	·	·	-10.2
Fc1ccc(CN2CCN(c3ncnc4scc(-c5ccccc5)c34)CC2)cc1	-10.9	84.0*	-1.7	33.6	·
COc1cc(SC)ccc1C(=O)Nc1ccccc1	2.6	43.2	-10.9	17.3	-0.4
Nc1c(-c2ccsc2)cnc2ncnn12	-5.2	63.8*	2.9	31.0	-4.6
Cc1ccc(OCC(=O)Nc2ccc3c(c2)OCCO3)cc1C	-20.6	-58.6	-3.4	-62.8*	-4.9
CCCCc1c(-c2ccccc2OC)ncn1CCc1ccc(Cl)cc1	-5.5	·	·	·	·
COc1ccc(OC2C(=O)N(Cc3ccc4c(c3)OCO4)C2c2sccc2C)cc1 (centres undefined)	4.5	-80.2	2.9	-75.1*	6.5
CCN(CC)C(=O)CSc1nc2c(sc(=S)n2-c2ccccc2)c(=O)n1Cc1ccco1	-12.6	66.6*	-2.4	43.1	11.0
CC12CCC(C)(O1)C1C(=O)N(c3nccs3)C(=O)C12 (centres undefined)	-11.0	·	-3.5	·	·
COCCn1c(C)cc(C(=O)CSc2nnc(C)s2)c1C	-11.3	-62.1	-0.3	-56.1*	-5.4
Cc1ccc2c(CN3CC(C)CC(C)C3)cc(=O)oc2c1C (centres undefined)	-1.7	11.4	3.7	4.1	·
CCCC12CN3CC(C)(CN(C1)C3c1ccc3c(c1)OCO3)C2=O (centres undefined)	-11.2	66.1*	-4.2	31.4	1.0
Cc1ccc2nc(/C(C#N)=C\c3cc(O)ccc3[N+](=O)[O-])[nH]c2c1	0.1	16.8	4.0	5.0	13.2
O=C(Nc1nnc(SCCC2OCCO2)s1)C1CC(=O)N(c2ccc(F)cc2)C1 (centres undefined)	-4.4	1.0	-3.9	-1.8	·
Brc1ccccc1-c1nnc(SCc2nc3ccccc3s2)o1	-2.4	54.5*	7.6	11.3	0.9
O=C(/C=C/N1CCOCC1)c1cc2ccccc2o1	2.2	-0.1	-1.4	0.6	-2.1
C=CCNC(=O)C1CC(=O)N(c2ccc(OCC(=O)Nc3ccccc3)cc2)C1 (centres undefined)	-2.4	53.0*	11.0	20.8	15.7
Fc1ccc(-n2cc(CNCCc3ccccn3)c(-c3ccccc3Cl)n2)cc1	-5.1	-65.5	-4.9	-52.5*	-2.2
CC[C@]12c3[nH]c4ccc(OC)cc4c3CCN1C(=O)C(CC(=O)NCCN1CCOCC1)C[C@@H]2C(=O)N1CCN(C(=O)c2ccco2)CC1 (some centres undefined)	-12.2	·	0.4	·	·
CCC(=O)Nc1c(S(=O)(=O)c2ccccc2)c2nc3ccccc3nc2n1C(C)c1ccccc1 (centres undefined)	-3.0	82.8*	0.4	41.1	-2.3
CCOC(=O)C1=CNS(=O)(=O)NC1c1ccc(C)cc1 (centres undefined)	-4.6	·	-4.0	·	·
COc1ccc(N2CCN(C(=O)COC(=O)COc3ccc(C#N)cc3)CC2)cc1	-12.3	1.6	-3.0	-1.4	·
COc1ccc(CCNC(=O)c2cc3c(=O)n4cccc(C)c4nc3n(Cc3ccco3)c2=N)cc1OC	-1.4	99.3*	10.9	69.9	·
O=C(CN1C(=O)c2ccccc2S1(=O)=O)c1ccc(Cl)cc1Cl	-3.9	-73.8	-1.5	-68.0*	·
Cn1c(-c2cc3ccc(OC(=O)C(C)(C)C)cc3oc2=O)nc2ccccc21	17.0	57.9*	16.9	13.9	22.3
SMILES	NOD2-RIPK2 inh	HSF1 activator	TLR9-MyD88 inh	HSF1 inh	TLR4 MyD88 comp
C/C(CC(=O)Nc1cccc2c1CCCC2)=N\NC(=O)COc1ccccc1	1.3	60.7*	-14.0	29.5	-5.7
Cn1c(SCC(=O)NC2CCS(=O)(=O)C2)nc2ccccc21 (centres undefined)	-7.3	·	-8.2	·	·
C[C@H](CO)N1C[C@H](C)[C@H](CN(C)C(=O)Nc2cccc(C(F)(F)F)c2)OCc2cnnn2CCCC1=O	-6.1	·	-2.4	·	·
CC(=O)/C(=N/Nc1ccc(Br)cc1)N1CCCc2ccccc21	4.9	56.9*	-1.3	22.4	·
O=C(COC(=O)c1c(F)cccc1Cl)NCC1CCCCC1	-15.1	·	-4.3	·	·
Cc1ccc(NC(=O)c2cc3c(=O)oc4ccccc4c3s2)nc1	-5.2	96.5*	3.1	54.4	3.0
COc1ccc(N(CC(=O)N/N=C/c2cc3ccc(OC)cc3nc2Cl)S(=O)(=O)c2ccccc2)cc1	·	59.3*	·	28.8	-5.8
O=C(N/N=C/C=C/c1ccccc1[N+](=O)[O-])c1ccncc1	-4.5	-11.3	-17.1	-1.1	·
N#CCSc1nc2ccccc2c2nc3ccccc3n12	-10.3	68.4*	-6.6	36.3	7.9
CC(=O)NCCCOc1ccc([N+](=O)[O-])cc1Cl	6.8	55.6*	1.6	10.3	·
CC(C)(CNC(=O)c1cccc(S(=O)(=O)Nc2ccc(Br)cc2)c1)N1CCOCC1	-0.5	-6.3	3.5	1.1	·
CCC(C)c1ccc(OCc2ccc(C(=O)O)o2)cc1 (centres undefined)	-8.0	-61.4	0.5	-52.7*	·
COc1ccc(/C=C/c2ccc3c(Br)ccc(O)c3n2)cc1	6.9	-31.1	17.4	-24.8	·
CS(=O)(=O)c1ccc(-c2csc(-c3cccnc3)n2)cc1	1.1	-0.6	-6.1	4.3	·
CC1(C)CC(=O)C2=C(C1)c1c(ccc3ccccc13)NC2c1ccc(C(=O)O)cc1 (centres undefined)	-5.1	-11.1	3.1	-11.7	·
CN(C(=O)c1ccc(NC(=O)Cc2ccc(NC(=O)C3CCCN(C(=O)C4CCC4)C3)cc2)cc1)C1CC1 (centres undefined)	-4.6	·	0.8	·	·
CN(Cc1ccccc1)C(=O)c1cccc(NC(=O)Cc2ccc(NC(=O)C3CCN(C(=O)C4CC4)CC3)cc2)c1	-3.3	·	-5.3	·	·
Cc1ccc(NC(=O)Nc2ccc([N+](=O)[O-])cc2)nc1	1.7	10.9	0.8	5.2	3.0
CCn1nc([N+](=O)[O-])c(C(C#N)c2nc3cc(C(F)(F)F)ccc3s2)c(Cl)c1=O (centres undefined)	-4.7	64.1*	6.8	56.5	-1.8
Cc1ccc(C(=O)n2cnnc2N)cc1	-7.6	66.1*	-1.4	14.5	-3.1
COc1ccccc1NC(=O)CSc1nnc(-c2ccncc2)o1	6.2	-70.4	-10.0	-63.1*	-0.1
Cc1nc(-c2cccc(NC(=O)c3ccc(Br)o3)c2)cs1	-13.0	·	-5.6	·	·
Cc1ccc2nc(CSc3nc(C)ccc3C#N)[nH]c2c1	4.9	-64.7	16.0	-58.5*	10.8
CCn1c(SCC#N)nc2ccccc2c1=O	-0.7	5.7	-1.4	6.5	·
COc1cc(/C=N/NC(=O)CC2(C)OCCO2)cc(Br)c1O	-3.6	4.2	-1.9	0.6	1.5
Cc1ccc(S(=O)(=O)NCCC(=O)N2CCN(c3ccccc3)CC2)cc1C	-13.4	·	-0.1	·	·

Screening data deposited in PubChem by several laboratories.
